# Caspase-1 inhib: caspase-1 (human) inhibition, allosteric or competitive; 0.03% of 75,000 active; Caspase-1 enzyme, Ac-WEHD-AFC fluorogenic rate; P29466; Potency, µM (highest dose often 57.5 µM), hits mostly inhibitors
# Target sequence (P29466 120-297 limits assumed): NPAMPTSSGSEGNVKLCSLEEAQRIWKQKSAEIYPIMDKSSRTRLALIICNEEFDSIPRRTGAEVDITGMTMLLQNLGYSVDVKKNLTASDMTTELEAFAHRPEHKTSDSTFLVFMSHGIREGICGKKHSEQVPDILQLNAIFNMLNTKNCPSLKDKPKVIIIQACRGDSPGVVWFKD
# Target sequence (P29466 317-404 limits assumed): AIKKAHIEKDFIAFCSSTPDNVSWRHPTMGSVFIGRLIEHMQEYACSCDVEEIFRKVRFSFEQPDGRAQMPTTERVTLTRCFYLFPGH
# HEK293 cAMP ctrl: parental HEK293 cAMP activation (counter-screen); parental HEK293 CNG cAMP sensor, membrane potential fluorescence; Potency, µM (titrated, usually from 57.1 µM), usual class: activators; 2.5% of 73,000 active; AID 938; further: nearly all actives have a fitted effect of over 55% in size
#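 Counterscreen for endogenous-receptor signalling: CNG-channel HEK 293 cells report cAMP rise by membrane depolarization. After 60 min dye equilibration with 100 uM RO 20-1724, compounds incubated 30 min before bottom-read fluorescence at 590 nm.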
# TSHR agonist: TSH receptor (human) agonism | HEK293-CNG-TSHR cells (CNG channel as cAMP sensor), membrane potential dye, cAMP | Potency, µM (top dose mostly 57.1 µM), most hits filed as activators | 0.48% of 73,000 active | AID 926; active means well fitted activation curve with a large enough effect in the main read-out, with a control signal flat, not every such curve was filed as active; inconclusive means small, poorly fitted or top-dose-only effect, or a change in a side signal; inactive means no such curve, though single readings can be large or run the other way; reference of the percent scale not stated here;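 further: the control signal comes from parental cells without the receptor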
#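 HEK 293 cells stably expressing TSHR and a cAMP-gated CNG channel; parental CNG-only cells as counterscreen. Cells preloaded 60 min with membrane potential dye plus 100 uM RO 20-1724, then compound 30 min; fluorescence read at 590 nm.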
# USP2a inh: blocks human ubiquitin-specific protease USP2a; O75604; USP2a enzymatic assay, qHTS inhibition; Potency, µM (series often up to 38.3 µM), actives largely listed as inhibitors; 0.1% of 60,000 active; AID 927; further: nearly all actives have a fitted effect of over 60% in size
#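 Coupled readout: USP2-cleaved Ub-PLA2 (20nM final) turns over NBD C6-HPC (20uM final), Ex 460nm/Em 535nm after 2.5 h, time-zero read flagging artifacts. Enzyme (20nM final, pH 8.0 Tris) given 30 min RT with compound first; NEM defines full inhibition.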
# CRE Fsk mod: CRE-bla signaling modulation under forskolin stimulation; CHO CRE-bla reporter (cAMP response element driving beta-lactamase), forskolin EC10, beta-lactamase ratio; Potency, µM (doses to about 38.2 µM), most hits filed as activators; 2.5% of 71,000 active; AID 662; active means well fitted activation curve with a large enough effect in the signal ratio, with a control signal flat, not every such curve was filed as active; inconclusive means small, poorly fitted or top-dose-only effect, or effect the other way, or a change in a side signal; the % refers to the signal ratio
#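 Beta-lactamase reporter under a cAMP responsive element in CHO cells; compounds tested in titration series against EC10 NKH 477, 3 h at 37 °C. Read-out: CCF4 FRET ratio 460nm/530nm (excitation 405nm) giving %Activity, fitted to AC50.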
# Caspase-7 inhib: allosteric or competitive inhibitors of human caspase-7; recombinant caspase-7, Ac-DEVD-AFC fluorescence rate; P55210; AID 889; 0.02% of 75,000 active; Potency, µM (doses to about 57.5 µM), hits mostly inhibitors; active means well fitted inhibition curve with a large enough effect in the main read-out, with a control signal flat, not every such curve was filed as active; inconclusive means small, poorly fitted or top-dose-only effect, or a change in a side signal
# Hits are given with their value; . = inactive; ? = inconclusive; / = no result shown; [ ] = remark or other dose. An excerpt weighted towards active compounds, which were near 5% of everything screened. Unless noted, the call rests on the fitted dose curve; in most records, active means well fitted curve in the direction sought with a large enough effect; inconclusive means small, poorly fitted or top-dose-only effect, or another doubt; inactive means no such curve, though single readings can be large; an effect the other way counts as inactive or inconclusive.
SMILES,Caspase-1 inhib,HEK293 cAMP ctrl,TSHR agonist,USP2a inh,CRE Fsk mod,Caspase-7 inhib
COc1ccc2c(c1)Cc1cc(N=[N+]([O-])c3ccc4c(c3)Cc3cc(OC)ccc3-4)ccc1-2,.[11.5 µM],.[11.4 µM],.[11.4 µM],/,.[7.6 µM],.[11.5 µM]
Cc1cc(N2CCN(c3nc(N4CCOCC4)nc4ccccc34)CC2)c2ccccc2n1,.,.,.,.,.,.
Cn1c(=O)[nH]c(=O)c2c1nc(CN1CCN(c3cccc(Cl)c3)CC1)n2CCc1ccccc1,.,?,?,.,13µM,.
OCC(CO)(CBr)CBr,.,.,?,/,.,.
COc1cccc(-c2nc(NCc3cnc(C)cn3)c3ccccc3n2)c1,.,.,.,.,12.6µM,.
COc1cccc(C2CC(c3ccccc3C)n3nc(N)nc3N2)c1 (stereo unspecified),.,.,.,/,.,.
Cc1cc(NC(=O)CSc2nc(C3CCCCC3)nc3ccccc23)no1,.,.,.,.,.,.
O=C(CN1C(=O)c2ccccc2C1=O)N1CCN(c2ccccn2)CC1,.,.,.,.,.,.
CCCn1c(-c2ccc(F)cc2)nc2c(NCCCN(C)C)nc(C)nc21,.,25µM,?,/,.,.
COC(=O)c1ccc(Oc2nc(NC(C)C)nc(N(C)C)n2)cc1,.,.,.,.,.,.
O=C1C=CC2=C3c4cc(O)c(O)cc4C[C@]3(O)COC2=C1,.,/,/,.,/,.
COc1cc(C2=NOC(C(=O)N3CCCCCC3)C2)cc(OC)c1OC (stereo unspecified),.,.,.,?,?,.
CCN(CC)c1ccc(-n2cc3c(=O)n(C)c(=O)n(C)c3c2)cc1,.,.,.,.,10µM,.
CCOC(=O)c1c(OCC)[nH]c2c1cc(O)c1ccccc12,.,.,.,.,.,.
CCOC(=O)c1cc2c(N)c(C(=O)c3cc(C#N)c(SC)nc3C)sc2nc1C,.,.,.,.,?,.
CCC(C)n1cnc2c(c1=O)c1nc3ccccc3nc1n2-c1ccc2c(c1)OCCO2 (stereo unspecified),.,.,.,.,?,.
COc1cc(Nc2cc(C)nc3nc(C)nn23)cc(OC)c1OC,.,.,.,/,4µM,.
Cc1nnc(C)c2c(C)n(-c3ccc(Br)cc3)c(C)c12,.,3.98µM,?,.,.,.
O=C(N1CCCCC1)C1(c2ccccc2)CCOCC1,.,16µM,?,.,.,.
Cc1oc(C)c2c(=O)ccc3c(c12)OC(N)=C(C#N)C3c1ccccc1 (stereo unspecified),?,.,.,.,0.25µM,.
N#CCSc1nc2c(c(C3CC=CCC3)c1C#N)CCC2 (stereo unspecified),.,10µM,?,.,?,.
O=C(CSc1nnc(-c2ccco2)n1Cc1ccccc1)OC1CCCCC1,.,3.98µM,?,.,?,.
O=C(O)C1C(C(=O)O)C(C(=O)O)C1C(=O)O (stereo unspecified),.[11.5 µM],.[11.4 µM],.[11.4 µM],/,.[7.6 µM],.[11.5 µM]
Cc1cc(C)c2c(CC(=O)NCc3ccco3)coc2c1,.,.,32µM,?,.,.
C[C@@H]1C=C[C@](Cc2ccccc2)(C(=O)NCC2CC2)N1C(=O)c1ccccc1,.,15.8µM,?,/,.,.
SMILES,Caspase-1 inhib,HEK293 cAMP ctrl,TSHR agonist,USP2a inh,CRE Fsk mod,Caspase-7 inhib
COc1cccc(-c2nnc(SCC(=O)N(C(C)C)C(C)C)o2)c1,.,15.8µM,?,.,.,.
COC(=O)c1ccc(NS(=O)(=O)c2ccc3c(c2)oc(=O)n3C)cc1,.,1.3µM,?,/,.,.
CCn1c(SCC(=O)Nc2cccc(NC(C)=O)c2)nnc1C(C)C,.,.,.,.,.,.
COC(=O)C1=C(C)NC(C)=C(C(=O)OC)C1c1cc2ccc(C)cc2[nH]c1=O,.,.,16µM,.,.,.
COc1ccc(CC(=O)NC(C)c2nnc(SCC(=O)Nc3nc(C)cs3)n2C)cc1 (stereo unspecified),.,.,.,.,.,.
COc1ccc2nc3c(c([Si](C)(C)C(C)(C)C)c2c1)Cn1c-3cccc1=O,.,?,?,/,?,.
N=C(N)SCc1cc(Cl)cc(Cl)c1O,.[11.5 µM],.[11.4 µM],.[11.4 µM],/,.[7.6 µM],.[11.5 µM]
Cc1c(C(=O)NCC2CCCO2)sc2nc(-c3ccc(F)cc3)cn12 (stereo unspecified),.,?,?,/,13µM,.
CN(C)CCNc1ccccn1,.[11.5 µM],.[11.4 µM],.[11.4 µM],/,.[7.6 µM],.[11.5 µM]
CCn1c(=O)n(CC(=O)NC2CCCC(C)C2C)c(=O)c2ccccc21 (stereo unspecified),.,25µM,?,.,.,.
Cn1cccc1C(=O)N1CCC[C@@]2(CCN(Cc3ccc(C#N)cc3)C2)C1,.,.,.,.,.,.

# Screening results: PubChem, National Center for Advancing Translational Sciences (NCATS)
